Assay results reported in PubChem BioAssay (NCI).
About 79,000 compounds went through this panel and 15% of them were active in at least one assay; those are over-represented in the sample as a whole. Active and inactive are the calls of the source. Rule as the data show it: active = growth inhibition above about 70%; inactive = the rest. Where a SMILES comes first, the peptide text is derived from it. [ ]: non-standard residue; d: D form. The star is where a group is joined. Hyp = O=C(O)[CH]1C[CH](O)CN1; Cbz = O=C(OCc1ccccc1)*

How the values were obtained:
[1] = NCI Yeast Anticancer Drug Screen. Data for the rad50 strain (AID 155);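 also: 0% = growth of vehicle-only cultures of the same strain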; conditions: S. cerevisiae rad50 strain growth inhibition; at 50.0 µM; stronger effect = higher value
How it was run: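 Compounds were tested on a yeast strain with an engineered DNA damage repair alteration; the reported value is growth inhibition normalised to vehicle treatment.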

[2] = NCI Yeast Anticancer Drug Screen. Data for the mec2-1 strain (AID 157); conditions: S. cerevisiae mec2-1 strain, at 50.0 µM, stronger effect = higher value
How it was run: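 Readout is yeast growth inhibition, normalised to vehicle-treated controls, in the mec2-1 strain exposed to compound.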

[3] = NCI Yeast Anticancer Drug Screen. Data for the sgs1 mgt1 strain (AID 161);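 also: 0% = growth of cultures given vehicle only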; conditions: S. cerevisiae sgs1 mgt1 strain, at 50.0 µM, stronger effect = higher value
How it was run: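 Growth of a repair-deficient yeast mutant was monitored after compound treatment and expressed as inhibition relative to vehicle-treated cultures.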

[4] = NCI Yeast Anticancer Drug Screen. Data for the cln2 rad14 strain (AID 165);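 also: 0% = growth equal to vehicle treated cultures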; conditions: S. cerevisiae cln2 rad14 strain, at 50.0 µM, stronger effect = higher value
How it was run: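 Relative to vehicle controls, growth inhibition of compound-treated cln2 rad14 yeast was recorded.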

[5] = NCI Yeast Anticancer Drug Screen. Data for the bub3 strain (AID 167); conditions: S. cerevisiae bub3 mutant strain, at 50.0 µM, stronger effect = higher value
How it was run: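 Growth of a checkpoint-deficient yeast mutant is measured after compound exposure. Values represent inhibition relative to vehicle.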

[6] = NCI Yeast Anticancer Drug Screen. Data for the mlh1 rad18 strain (AID 175); conditions: S. cerevisiae mlh1 rad18 strain growth inhibition; at 50.0 µM; stronger effect = higher value
How it was run: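 Test agents were incubated with a yeast strain of defined genotype (DNA damage repair defect). Inhibition of growth was derived by comparison with vehicle-exposed cultures.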

Row | SMILES | growth inhibition [1] | growth inhibition [2] | growth inhibition [3] | growth inhibition [4] | growth inhibition [5] | growth inhibition [6]
1 | Cc1nc2ccccc2nc1CCO | -12.7% (inactive) | -0.15% (inactive) | -3.85% (inactive) | -24.2% (inactive) | -24.8% (inactive) | -8.8% (inactive)
2 | NC(=O)CNC(=O)C1CC(O)CN1C(=O)C1CCCN1C(=O)OCc1ccccc1 (stereo not drawn) (Cbz-Pro-[Hyp]-Gly-NH2; configuration not given here) | -3.9% (inactive) | 1.1% (inactive) | 1.55% (inactive) | 4.15% (inactive) | 9.45% (inactive) | 2.2% (inactive)
3 | Cc1ccc(C2=CSc3ccccc3N2)cc1 | 24.8% (inactive) | 38% (inactive) | 45.6% (inactive) | -13.9% (inactive) | 62.5% (inactive) | 29.2% (inactive)
4 | CC(=NNC(=S)Nc1cccc(C)c1)c1cccc(C(C)=NNC(=S)Nc2cccc(C)c2)n1 | 37.4% (inactive) | 41.2% (inactive) | 62.6% (inactive) | 29.1% (inactive) | 35.4% (inactive) | 47.2% (inactive)
5 | CC1(C)OC2C(C(=O)O)OC(n3cnc4c(N)ncnc43)C2O1 (configuration not stated) | -3.35% (inactive) | -12.2% (inactive) | -9.7% (inactive) | -2.05% (inactive) | -21.6% (inactive) | -0.7% (inactive)
6 | CC1(C)C(CC(=O)O)CCCC1CC(=O)O (configuration not stated) | 12.2% (inactive) | 0.95% (inactive) | 4.15% (inactive) | 2.15% (inactive) | -11.4% (inactive) | 49.2% (inactive)
7 | CCC(=O)OC1(c2ccccc2)C(CN(C)C)CCCC1CN(C)C (configuration not stated) | -11.2% (inactive) | -17.6% (inactive) | -22.2% (inactive) | -47.9% (inactive) | 2.85% (inactive) | -14.9% (inactive)
8 | COCC(=O)C(C(C)=O)C(c1ccc(N(C)C)cc1)C(C(C)=O)C(=O)COC (configuration not stated) | -12.2% (inactive) | -10.6% (inactive) | -12.7% (inactive) | -69.7% (inactive) | 2.8% (inactive) | -9.35% (inactive)
9 | CC(O)(c1ccccc1)C1CC1c1ccccc1 (configuration not stated) | 29.9% (inactive) | -3.5% (inactive) | 20.8% (inactive) | -17.2% (inactive) | -12.5% (inactive) | 6.3% (inactive)
10 | CCC(c1ccc(O)cc1)c1cc2c(cc1OCCO)OCO2 (configuration not stated) | -15.7% (inactive) | -9.25% (inactive) | -5.7% (inactive) | -11.2% (inactive) | -7.9% (inactive) | -5.3% (inactive)
11 | CC1(C)S[C@@H]2[C@H](NC(=O)C3(N)CCCCC3)C(=O)N2[C@H]1C(=O)O | -11.8% (inactive) | -29.1% (inactive) | 7.85% (inactive) | -5.65% (inactive) | -59.6% (inactive) | -11.8% (inactive)
12 | N#CCCNC=O | -7.15% (inactive) | 0.4% (inactive) | -8.7% (inactive) | -7% (inactive) | 6.3% (inactive) | -4.95% (inactive)
13 | CSCC1CC(c2ccc(Cl)cc2)=NO1 (configuration not stated) | 27.8% (inactive) | 6.8% (inactive) | 1.05% (inactive) | -1.4% (inactive) | 0.45% (inactive) | 32.6% (inactive)
14 | CC(C)COCC1COC2(OCC(C)(C)C2OC(=O)Nc2ccccc2)O1 (configuration not stated) | 5.55% (inactive) | -0.6% (inactive) | -12.4% (inactive) | -5.6% (inactive) | 5.95% (inactive) | 17.6% (inactive)
15 | CC(C)CC1N=C(OCc2ccccc2)OC1=O (configuration not stated) | -16.6% (inactive) | -79.5% (inactive) | -20.4% (inactive) | -15.7% (inactive) | 5.25% (inactive) | -14.2% (inactive)
16 | CCOCC(Cl)C(OCC)OCC (configuration not stated) | 0.45% (inactive) | 6.5% (inactive) | -5.4% (inactive) | -20.1% (inactive) | 2.85% (inactive) | -1.1% (inactive)
17 | CCCCN(CCCC)C(C)=O | -45.1% (inactive) | -4.85% (inactive) | 17.1% (inactive) | -35% (inactive) | 5.15% (inactive) | -8.2% (inactive)
18 | Cn1c(COC(=O)Nc2ccccc2)c(COC(=O)Nc2ccccc2)c2ccc3cc(Cl)c(Cl)cc3c21 | 72.9% (active) | 78.8% (active) | 76.3% (active) | 81.2% (active) | 84.3% (active) | -44% (inactive)
19 | NC(=O)c1ncccc1C(=O)O | -9.2% (inactive) | -9.65% (inactive) | -18.6% (inactive) | 2.3% (inactive) | -13.6% (inactive) | -12.2% (inactive)

Row | SMILES | growth inhibition [1] | growth inhibition [2] | growth inhibition [3] | growth inhibition [4] | growth inhibition [5] | growth inhibition [6]
20 | CCCOC(=O)c1cc(C(=CCC[C@H]2CC[C@@]3(C)[C@@H](CC[C@@H]4[C@@H]3CC[C@]3(C)[C@@H](C(C)CCCC(C)C)CC[C@@H]43)C2)c2cc(Cl)c(O)c(C(=O)OCCC)c2)cc(Cl)c1O (some centres not stated) | 8.7% (inactive) | -9.05% (inactive) | -0.55% (inactive) | 5.65% (inactive) | -4.05% (inactive) | -45% (inactive)
21 | OCCN(CCO)c1cc(/C=C/c2cccc3ccccc23)nc2ccccc12 | 56.9% (inactive) | 11.3% (inactive) | 39.6% (inactive) | 3.85% (inactive) | -6.5% (inactive) | 37.4% (inactive)
22 | O=[N+]([O-])c1ccc2c(c1)Sc1ccccc1N2CCCCCl | -24% (inactive) | -15.8% (inactive) | -49.2% (inactive) | -7.25% (inactive) | -1.8% (inactive) | -23.2% (inactive)
23 | CCCCCCCCCCCCNC | 38.2% (inactive) | 30.4% (inactive) | 61.9% (inactive) | 30.6% (inactive) | 62.6% (inactive) | 44.9% (inactive)
24 | C[N+]1(Cc2ccccc2)CCC(=O)CC1 | 4.05% (inactive) | -12.9% (inactive) | -7.1% (inactive) | -13.1% (inactive) | 10.9% (inactive) | -13.8% (inactive)
25 | CCCCCCN1CCc2c(C)c(C#N)c3nc4ccccc4n3c21 | -8.45% (inactive) | -8.05% (inactive) | -0.95% (inactive) | 10.9% (inactive) | 19.1% (inactive) | 21.8% (inactive)
26 | c1ccc(-c2nnn(-n3nnc(-c4ccccc4)n3)n2)cc1 | -13% (inactive) | 12.3% (inactive) | 10.9% (inactive) | -5.55% (inactive) | 1.3% (inactive) | 25.5% (inactive)
27 | CCN(CC)CCO/N=C(\c1ccccc1)c1ccccn1 | 4.6% (inactive) | -5.95% (inactive) | 16.9% (inactive) | -78.3% (inactive) | 10.7% (inactive) | 1.2% (inactive)
28 | NC1=CN(Cc2ccccc2)C2=N/C(=C\c3ccccc3)C(=O)N12 | -13.3% (inactive) | -5.8% (inactive) | 8.5% (inactive) | -16% (inactive) | 14.2% (inactive) | -33.7% (inactive)
29 | CCC/C=C(/CC)C(=O)OC(=O)/C(=C/CCC)CC | 23.9% (inactive) | 2.1% (inactive) | 13.8% (inactive) | -7.25% (inactive) | 32.1% (inactive) | 13.6% (inactive)
30 | CN(C)/C(N)=N\C(N)=Nc1cc2ccccc2c2ccccc12 | 1.3% (inactive) | -9.55% (inactive) | -0.2% (inactive) | -23.2% (inactive) | 2.25% (inactive) | -0.55% (inactive)
31 | CC(=O)OCCOCCN1CCN(c2c(O)c3c(c(O)c2Cl)C(=O)C=CC3=O)CC1 | 79.7% (active) | 88.2% (active) | 90.8% (active) | 87.1% (active) | 89.3% (active) | 89.8% (active)
32 | NC1CCCCC1N.O=S(=O)([O-])CCCNC1CCCCC1.O=S(=O)([O-])CCCNC1CCCCC1.[Pt+4] | -6.3% (inactive) | -8.15% (inactive) | -15.7% (inactive) | -23.6% (inactive) | -21.1% (inactive) | 15.9% (inactive)
33 | Cc1cc(C)c(CN(C)C)c(CC(O)c2ccccc2)c1 (configuration not stated) | 10.8% (inactive) | -5.95% (inactive) | 7.4% (inactive) | -15% (inactive) | 3.45% (inactive) | -1.95% (inactive)
34 | C=C1C(=O)OC2C1C(OC(=O)/C(C)=C/C)CC(O)(CCl)C1C(O)C=C(C)C21O (configuration not stated) | 33.5% (inactive) | 14.6% (inactive) | 21.6% (inactive) | 20.8% (inactive) | 10.1% (inactive) | -51.1% (inactive)
35 | CCCCCC(=O)OCCOCCOC | 33.7% (inactive) | -2.9% (inactive) | 29.6% (inactive) | 0.25% (inactive) | 2.25% (inactive) | 29.3% (inactive)
36 | COc1cc2c(cc1OC)C1CC(O)(c3nccc4cc(OC)c(OC)cc34)CCN1CC2 (configuration not stated) | 21.1% (inactive) | -1.8% (inactive) | -3.9% (inactive) | 10.7% (inactive) | -1.3% (inactive) | -14.1% (inactive)
37 | Nc1ccc(OCC(O)CN2CCN(c3ccccc3)CC2)cc1 (configuration not stated) | 7.45% (inactive) | 4.15% (inactive) | 6.65% (inactive) | -3.85% (inactive) | 10.6% (inactive) | 4.1% (inactive)
